Screens: PubChem BioAssay, National Center for Advancing Translational Sciences (NCATS)
EPAC1 antagonist: qHTS for Antagonist of cAMP-regulated guanine nucleotide exchange factor 3 (EPAC1): primary screen. Rap guanine nucleotide exchange factor 3 (Homo sapiens), O95398. EPAC1 GEF assay, Rap1b-BODIPY-GDP exchange fluorescence. Potency, µM (top dose mostly 115 µM), for the others: at the top dose activity change, negative = inhibition, most hits filed as inhibitors. actives 0.14% (n = 360,000). AID 720709, 2013;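 also: plate controls were vehicle for no effect and positive control for full effect; nearly all actives have a fitted effect of over 50% in size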
EPAC2 antag: qHTS for Antagonist of cAMP-regulated guanine nucleotide exchange factor 2 (EPAC2): primary screen | Rap guanine nucleotide exchange factor 4 (Homo sapiens), Q8WZA2 | EPAC2 GEF exchange of Rap1B-BODIPY-GDP, fluorescence | Potency, µM (highest dose often 114 µM), inactives show at the highest dose activity, negative = inhibition, usual class: inhibitors | actives 0.18% (n = 360,000) | AID 720708, 2013; also: % is scaled to controls: 0 for no effect and ±100 for the full control effect; nearly all actives have a fitted effect of over 45% in size
EPAC2 ag: qHTS for Agonist of cAMP-regulated guanine nucleotide exchange factor 4 (EPAC2): primary screen; Potency, µM (titrated, usually from 154 µM), without a hit: top-dose activation, hits mostly activators; actives 0.079% (n = 360,000); EPAC2 activation, biochemical qHTS; response scale: 100% = 6.5 mM cAMP response; also: nearly all actives have a fitted effect of over 50% in size
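Nucleotide exchange monitored as fluorescence drop when BODIPY-GDP leaves Rap1B. Reaction: 100 nM EPAC2, 250 nM RAP1B-BODIPY-GDP, 50 uM GDP, room temperature, kinetic read over 30 min. Activity expressed relative to 6.5 mM cAMP.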
USP1 inh: Inhibitors of USP1/UAF1: Primary Screen; Ubiquitin carboxyl-terminal hydrolase 1 (Homo sapiens), O94782; recombinant USP1/UAF1, Ub-Rhodamine cleavage fluorescence; Potency, µM (series often up to 57.1 µM), without a hit: at the top dose activity change, negative = inhibition, most hits filed as inhibitors; actives 0.23% (n = 390,000); AID 743255, 2014; also: % is scaled to controls: 0 for no effect and ±100 for the full control effect; nearly all actives have a fitted effect of over 60% in size
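USP1/UAF1 complex (1 nM) preincubated 15 min at room temperature with compound, then Ub-Rho substrate (150 nM final) added. Kinetic fluorescence at 480/540 nm over 6 reads at 60 s intervals; 50 mM HEPES pH 7.8, 0.5 mM EDTA, 0.1 mg/ml BSA, 1 mM TCEP, 0.01% Tween-20.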
ALOX12 inh: Primary qHTS assay for inhibitors of human arachidonate 12S-lipoxygenase (ALOX12): Round 2; Polyunsaturated fatty acid lipoxygenase ALOX12 (Homo sapiens), P18054; purified 12hLO, xylenol orange hydroperoxide absorbance; Potency, µM (series often up to 108 µM), inactives show top-dose activity change, negative = inhibition, most hits filed as inhibitors; actives 1.1% (n = 580,000); also: % is scaled to controls: 0 for no effect and ±100 for the full control effect
Target sequence (P18054 whole entry, looked up): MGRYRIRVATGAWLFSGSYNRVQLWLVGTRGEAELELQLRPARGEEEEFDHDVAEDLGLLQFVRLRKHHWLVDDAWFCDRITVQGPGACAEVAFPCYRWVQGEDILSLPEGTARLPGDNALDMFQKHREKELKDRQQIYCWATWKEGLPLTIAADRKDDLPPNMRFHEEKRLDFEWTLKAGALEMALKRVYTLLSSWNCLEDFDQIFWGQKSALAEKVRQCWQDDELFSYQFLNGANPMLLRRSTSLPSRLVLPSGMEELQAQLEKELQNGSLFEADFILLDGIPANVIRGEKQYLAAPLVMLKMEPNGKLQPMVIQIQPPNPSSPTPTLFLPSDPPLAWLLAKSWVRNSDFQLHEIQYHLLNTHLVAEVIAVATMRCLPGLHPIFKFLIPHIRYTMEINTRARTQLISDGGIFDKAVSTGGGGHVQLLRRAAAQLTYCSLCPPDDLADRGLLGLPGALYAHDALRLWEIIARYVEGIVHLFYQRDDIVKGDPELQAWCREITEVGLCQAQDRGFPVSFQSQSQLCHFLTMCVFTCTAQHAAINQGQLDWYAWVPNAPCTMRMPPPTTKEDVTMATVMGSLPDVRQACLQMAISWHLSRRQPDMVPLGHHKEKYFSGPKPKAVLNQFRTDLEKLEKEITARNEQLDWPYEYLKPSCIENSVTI
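Purified human 12hLO at 150 nM in 25 mM Hepes, 0.01% Triton X-100, pH 7.0, preincubated 15 min at room temperature with compound. Reaction started with 40 uM arachidonic acid, 30 min at room temperature. Hydroperoxide measured by Fe-xylenol orange, 573/405 nm absorbance ratio.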
EPAC1 ag: qHTS for Agonist of cAMP-regulated guanine nucleotide exchange factor 3 (EPAC1): primary screen; AID 720707, 2013; Potency, µM (highest dose often 154 µM), inactives show at the top dose activation, most hits filed as activators; EPAC1 agonist qHTS, biochemical assay; response scale: 100% = response to 6.5 mM cAMP; actives 0.073% (n = 360,000); also: nearly all actives have a fitted effect of over 60% in size
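Fluorescent GDP-exchange assay: 100 nM EPAC1 with 250 nM Rap1B preloaded with BODIPY-GDP and 50 uM GDP; compounds tested as concentration series, 5 min at room temperature, then read every 5 min for 30 min (ex 480/em 540 nm); normalized to 6.5 mM cAMP.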
Active calls of the source: *; ? = inconclusive; nt = no result shown; ! = not active in a repeat; [ ] = another dose, or the depositor's remark. Rows were chosen to be rich in hits. Some 1.3% of all compounds tested hit in one or more screens of this group. Calls follow the shape of the dose curve; as a rule, active = well fitted curve in the direction sought with a large enough effect; inconclusive = small, poorly fitted or top-dose-only effect, or another doubt; inactive = no such curve, though single readings can be large; an effect the other way counts as inactive or inconclusive. Potency is read from the fitted curve at half-maximal effect.

SMILES	EPAC1 antagonist	EPAC2 antag	EPAC2 ag	USP1 inh	ALOX12 inh	EPAC1 ag
CCCc1noc(-c2ccn3c(CNC(=O)c4ccc(C)c(F)c4)nnc3c2)n1	nt	nt	nt	nt	50µM*	nt
O=S(=O)(c1ccccc1)c1nc(Nc2cccc(O)c2)sc1Cl	-22%	?	26%	-12%	35µM*	21%
Cc1cc(C)c2cc(CN(Cc3nnnn3C3CCCCC3)CC3CCCO3)c(=O)[nH]c2c1 (centres undefined)	-3%	0%	7%	-11%	11µM*	-1%
CCC(=O)N1CCc2cc(Br)c(S(=O)(=O)CCC(=O)NCCC(C)C)cc21	nt	nt	nt	nt	3%	nt
COc1ccc(C(NC(=O)/C=C/c2ccco2)c2ccc(OC)cc2)cc1	-1%	2%	12%	-2%	45µM*	-10%
Cc1ccc(-c2cc3n(c2)CCc2ccccc2-3)cc1	nt	nt	nt	nt	16µM*	nt
CN(Cc1ccc(F)cc1)C(=O)c1cccc(OCc2ccccc2)c1	-6%	50µM*	17%	-8%	-22%	7%
O=c1c(O)c(-c2cccs2)oc2ccc(Cl)cc12	3%	188%	4%	25µM*	?	-2%
CCOC(=O)CSc1nnc(NC(=O)CN2CCCCC2)s1	-11%	2%	1%	-27%	6.3µM*	18%
NC(=S)c1ccc(S(N)(=O)=O)cc1	nt	nt	nt	nt	3.2µM*	nt
CCC(C)NC(=O)NC1CCN(c2nc3ccccc3n(CC)c2=O)CC1 (centres undefined)	nt	nt	nt	nt	-4%	nt
COc1ccc(-c2cc(C(=O)OCC(=O)c3ccc(C)cc3)c3cccc(Cl)c3n2)cc1	nt	nt	nt	7%	?	nt
COC(=O)c1cc(-c2ccco2)nc2ccccc12	nt	nt	nt	nt	14µM*	nt
COc1cc(C(=O)OCC(=O)c2ccc(Cl)cc2)ccc1OCc1ccccc1Cl	nt	nt	nt	nt	-4%	nt
COC(=O)N1CCc2c(sc(NC(=O)C3COc4ccccc4O3)c2C(N)=O)C1 (centres undefined)	-12%	-6%	-7%	-2%	18µM*	-4%
Cc1ccc(CN2CCC3(CC2)COCCN3C(=O)OCc2ccccc2)o1	nt	nt	nt	nt	8%[176 µM]	nt
c1ccc(-c2csc(Nc3ccc4c(c3)OCO4)n2)cc1	-10%	-5%	23%	nt	3.5µM*!	14%
O=Cc1cccn1-c1ccccc1F	nt	nt	nt	nt	31%	nt
CCC(c1nc2ccccc2[nH]1)n1c(=O)c(-c2ccco2)nc2ccccc21 (centres undefined)	2%	-3%	12%	nt	25µM*	3%
O=[N+]([O-])CC(=Nc1ccc(Cl)cc1)N/N=C\c1oc(O)c2ccccc12	-17%	12%	-5%	?	4µM*	1%
COc1ccc(C2=NOC(C(=O)Nc3cc(Br)ccc3O)C2)cc1OC (centres undefined)	0%	-3%	5%	-3%	10µM*	13%
COc1ccc(CCNC(=O)/C=C/c2ccco2)cc1	1%	-13%	1%	-10%	0%	2%
Cc1ccc(-c2ccc(/C=C/C(=O)c3ccccc3)o2)cc1	-3%	10%	-7%	-19%	3.5µM*	-3%
N#Cc1cc2c([nH]c1=O)CCCC2	3%	6%	4%	-20%	-5%	0%
O=C1C(F)=CC(COC(c2ccccc2)(c2ccccc2)c2ccccc2)OC1n1cc(F)c(=O)[nH]c1=O (centres undefined)	-6%	12%	-9%	?	8.9µM*	1%
SMILES	EPAC1 antagonist	EPAC2 antag	EPAC2 ag	USP1 inh	ALOX12 inh	EPAC1 ag
CCOC(=O)Nc1ccc2c(c1)C(=NNC(=S)NC)c1ccccc1-2	-12%	3%	8%	-34%	40µM*	-11%
O=C(/C=C/c1cccnc1)c1cccc(O)c1	-8%	15%	7%	-19%	8.9µM*	-6%
CN1C(=O)C(NC(=O)C(=O)NCc2ccncc2)c2ccccc21 (centres undefined)	nt	nt	nt	nt	-49%	nt
O=C(Cc1ccsc1)N1CC(Oc2ccccc2-c2nc(-c3ccccc3)no2)C1	nt	nt	nt	nt	6%	nt
O=C(CSc1nnc(-c2cccnc2)n1Cc1ccco1)N1c2ccccc2Sc2ccccc21	-12%	-3%	-3%	-5%	32µM*	4%
CC(C)CN(CC(C)C)C(=O)CC(c1ccccc1)c1ccccc1	nt	nt	nt	nt	12%	nt
Cc1ccc(-c2cc(C(=O)Nc3ccccc3C)c3ccccc3n2)o1	-13%	-1%	-4%	-11%	5µM*	0%
Cc1cccc(NC(=O)NCCc2c[nH]c3ccccc23)c1	1%	-6%	19%	-14%	-9%	14%
CC1=NN(c2ccccc2)C(=O)C1=Cc1ccccc1	50µM*	19%	16%	-24%	?	21%
CCc1cc(-c2n[nH]c(=S)n2-c2cccc(C)c2)cs1	3%	8%	-2%	-14%	32µM*	-6%
COc1cccc2c1C(=O)c1c(O)c3c(c(O)c1C2=O)CC(O)(C(=O)CO)CC3OC1CC(N(C)C)C(O)C(C)O1 (centres undefined)	25%	12%	-3%	?	-22%	?
Cc1ccc(-c2cnc(CCC(=O)NC(C)C3CC3)o2)cc1C (centres undefined)	nt	nt	nt	nt	-2%	nt
O=C(C(Sc1n[nH]c(-c2ccccc2)n1)c1ccccc1)N1CCOCC1 (centres undefined)	nt	nt	nt	nt	1%	nt
Cc1ccc(-c2cc(C(=O)OCC(=O)NCC3CCCO3)c3ccccc3n2)o1 (centres undefined)	nt	nt	nt	nt	19%	nt
S=C(NCCSCc1ccc(Cl)c(Cl)c1)Nc1ccccc1	0%	-1%	13%	-24%	-40%	15%
CC1=NN(c2ccc(C)cc2)C(=O)/C1=C\C=C\c1ccccc1	1%	3%	-7%	?	?	4%
Cc1ccc(-c2cc(C(F)F)n3ncc(C(=O)N4CCCc5ccccc54)c3n2)cc1	8%	5%	-2%	-23%	0%	0%
COc1ccc(-c2cc(=O)n3c4ccccc4n(Cc4cccc(F)c4)c3n2)cc1	nt	nt	nt	nt	4%	nt
CN(C)c1ccc(C=c2c3ccccc3n3c2c2ccccc2[n+]3C)cc1	50µM*	45µM*	?	?	5µM*	15%
